MPTP inh – blocks calcium-induced mitochondrial swelling | inhibition, % at 10 µM | AID 602449 | isolated mouse mitochondria, Ca2+ swelling absorbance, 30 min | hit rate 1.4% among 360,000;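 active means inhibition of 50% or more, scaled per plate between neutral and stimulator controls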;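 further: 0% = DMSO wells given calcium and 100% = 1 mM EGTA wells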
DSG3 Ab inh – human desmoglein-3 autoantibody binding inhibition. P32926. DSG3-coupled beads, scFv-anti-DSG3-GFP binding, flow cytometry; active compounds read low. binding (percent of control), % at 10 µM. hit rate 0.48% among 310,000. AID 588358;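 active means binding more than 3 SD below its plate's average and above zero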;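 further: hits lower antibody fragment binding to DSG3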
ADAM17 inh – ADAM17 inhibition, QFRET primary screen | AID 720648 | recombinant ADAM17, EDANS/DABCYL FRET peptide cleavage | P78536 | inhibition, % at 6.95 µM | hit rate 0.83% among 370,000;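 active means inhibition above the mean of compounds lying between control limits plus 3 SD, set per campaign, cut at about 8.5% in these data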;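 further: 0% = DMSO-only wells as the low control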
Target sequence (P78536 215-824 limits assumed): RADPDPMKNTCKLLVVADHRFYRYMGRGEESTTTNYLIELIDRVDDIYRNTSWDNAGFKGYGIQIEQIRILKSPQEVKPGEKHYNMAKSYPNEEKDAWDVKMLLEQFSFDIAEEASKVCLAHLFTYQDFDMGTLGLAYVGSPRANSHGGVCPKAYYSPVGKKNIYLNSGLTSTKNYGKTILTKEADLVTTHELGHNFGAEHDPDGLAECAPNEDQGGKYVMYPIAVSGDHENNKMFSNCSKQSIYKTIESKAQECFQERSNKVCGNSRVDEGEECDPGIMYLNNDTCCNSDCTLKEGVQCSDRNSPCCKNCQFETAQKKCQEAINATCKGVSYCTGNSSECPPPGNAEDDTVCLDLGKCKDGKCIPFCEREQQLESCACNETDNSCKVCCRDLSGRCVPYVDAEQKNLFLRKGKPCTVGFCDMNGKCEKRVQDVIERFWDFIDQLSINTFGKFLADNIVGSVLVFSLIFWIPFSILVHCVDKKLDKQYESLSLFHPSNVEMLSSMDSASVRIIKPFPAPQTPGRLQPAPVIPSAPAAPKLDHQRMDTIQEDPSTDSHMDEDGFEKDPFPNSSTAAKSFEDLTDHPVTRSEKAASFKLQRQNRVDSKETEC
ADAM10 inh – ADAM10 inhibition, QFRET primary screen; hit rate 0.62% among 370,000; O14672; recombinant ADAM10, EDANS/DABCYL FRET peptide cleavage, 3 h; inhibition, % at 7 µM;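 active means inhibition above a per-campaign cutoff equal to the mean of compounds falling between control-based bounds plus 3 SD, cut at about 20% in these data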;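 further: 0% = DMSO wells while the 100% control is not disclosed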
KLK7 zymogen act – proKLK7 (human) activation, primary screen; P49862; purified proKLK7, EDANS-DABCYL substrate fluorescence; 100% is mature enzyme control, 0% vehicle; activation, % at 7 µM; hit rate 0.9% among 370,000;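 active means activation above the mean of all tested compounds plus 3 SD, computed per campaign excluding outliers beyond control limits, cut at about 13% in these data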
rCAG RNA binder – r(CAG) repeat RNA binding; TO-PRO-1 dye displacement fluorescence; inhibition, % at 3 µM; hit rate 1.3% among 370,000; AID 651821;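 active means inhibition above the plate cutoff, the mean of all test compounds on that plate plus 3 SD, cut at about 35% in these data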;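 further: 0% = DMSO alone and 100% = 100 µM mitoxantrone as full dye displacement; higher means more dye released from RNA so lower well fluorescence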
Rh123 counter – membrane potential counter-screen of mitochondrial pore inhibitors; shares compounds with MPTP inh; isolated mitochondria, Rhodamine 123 fluorescence; inhibition, % at 10 µM; hit rate 78% among 5,000; in the data active means inhibition above about 22%;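 further: 0% = DMSO vehicle and 100% = positive control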
MPTP abs DR – MPTP inhibition, dose response swelling confirmation; shares compounds with MPTP inh; isolated mitochondria swelling, absorbance; IC50, µM; hit rate 58% among 780; AID 651561; in the data active means IC50 below about 20 µM
MPTP cs DR – MPTP inhibitor counter-screen activity, dose response; IC50, µM; AID 651564; hit rate 49% among 780; shares compounds with MPTP inh; isolated mitochondria counterscreen, fluorescence read-out; in the data active means IC50 below about 80 µM
* hit, by the source's call; ! = repeats disagree. This is a sample that favours compounds with a hit; in the whole collection about 4.7% have one here.

Screening O=C(NCc1ccco1)Nc1cccc(-c2ccccc2)c1 returned MPTP inh -1, DSG3 Ab inh 96, ADAM17 inh -7, ADAM10 inh -5, KLK7 zymogen act 0 and rCAG RNA binder 0.
For COc1ccc(-c2c(C(F)(F)F)[nH]n3c(=O)cc(-c4ccccc4)nc23)cc1 the results were MPTP inh 82*, ADAM17 inh -42, ADAM10 inh -60, KLK7 zymogen act -3, rCAG RNA binder 38* and Rh123 counter 42*.
CC1CCC(C(C)C)C(OC(=O)Cn2c(-c3ccc(Cl)cc3)[n+](C)c3ccccc32)C1 (stereo not drawn) was read as MPTP inh 54*, DSG3 Ab inh 104, ADAM17 inh -3, ADAM10 inh 7, KLK7 zymogen act 0, rCAG RNA binder 13 and Rh123 counter 79*.
`COc1ccc(NS(=O)(=O)c2ccc(N3CCCC3)c(NC(=S)Nc3ccc(SC(F)F)cc3)c2)cc1` gave MPTP inh 64*, DSG3 Ab inh 95, ADAM17 inh 4, ADAM10 inh 9, KLK7 zymogen act -1, rCAG RNA binder 16 and Rh123 counter 81*.
For Cc1ccc(Oc2ccc(C(=O)NCc3ccncc3)cc2)cc1 the results were MPTP inh 88*, DSG3 Ab inh 166, ADAM17 inh 5, ADAM10 inh 10, KLK7 zymogen act 0, rCAG RNA binder 7 and Rh123 counter 75*.
Screening CCOC(=O)/C(=N\Nc1ccc(C(C)=O)cc1)c1csc(Nc2ccccc2)n1 returned MPTP inh 64*, DSG3 Ab inh 106, ADAM17 inh 2, ADAM10 inh 0, KLK7 zymogen act 0, rCAG RNA binder 6, Rh123 counter -9, MPTP abs DR inactive and MPTP cs DR 12*.
For CCOC(=O)N(C)C[C@@H]1OCc2cn(nn2)CCCC(=O)N([C@H](C)CO)C[C@H]1C the results were ADAM17 inh -3, ADAM10 inh -8, KLK7 zymogen act 0 and rCAG RNA binder 0.
For CCCCS(=O)(=O)N1CCCc2nc(C)c(C)cc21 the results were ADAM17 inh -2, ADAM10 inh -6, KLK7 zymogen act 0 and rCAG RNA binder 1.
Cc1oc(-c2ccc(Cl)cc2)nc1CN1CCC(C(=O)NCCCN2CCOCC2)CC1 was read as MPTP inh -3, DSG3 Ab inh 101, ADAM17 inh -4, ADAM10 inh 6, KLK7 zymogen act 0 and rCAG RNA binder -7.
Cc1ccc(Nc2nc(N)c([N+](=O)[O-])c(N3CCCC(C)C3)n2)cc1C (stereo not drawn) was read as MPTP inh 55*, DSG3 Ab inh 115, ADAM17 inh -4, ADAM10 inh -4, KLK7 zymogen act 1, rCAG RNA binder 1, Rh123 counter -9, MPTP abs DR inactive and MPTP cs DR 70*.
`O=C(CCN1C(=O)c2ccccc2C1=O)Oc1ccc2ccccc2c1` gave MPTP inh -1, ADAM17 inh -3, ADAM10 inh 0, KLK7 zymogen act 1 and rCAG RNA binder 1.
For Cc1nn(C)c(C)c1CN(Cc1nc(CCC(C)C)no1)C(C)C the results were MPTP inh 103*, DSG3 Ab inh 105, ADAM17 inh 0, ADAM10 inh 2, KLK7 zymogen act -1, rCAG RNA binder -9 and Rh123 counter 93*.
Screening Cc1cc(C)cc(C(=O)N(NC(=O)Nc2ccc(Cl)cc2)C(C)(C)C)c1 returned MPTP inh 97*, DSG3 Ab inh 103, ADAM17 inh 4, ADAM10 inh -4, KLK7 zymogen act 0, rCAG RNA binder 6 and Rh123 counter 98*.
COc1ccc(C2SCCN2C(=S)Nc2cccc(Cl)c2)cc1 (stereo not drawn) was read as MPTP inh 96*, DSG3 Ab inh 103, ADAM17 inh 3, ADAM10 inh 13, KLK7 zymogen act 0, rCAG RNA binder 9 and Rh123 counter 94*.
`Cc1ccc(C(=O)NCc2ccc3c(c2)OCO3)cc1C` gave MPTP inh 1, DSG3 Ab inh 87, ADAM17 inh -7, ADAM10 inh -4, KLK7 zymogen act 0 and rCAG RNA binder -3.
Cc1ccccc1/C=N/Nc1nc2ccccc2[nH]1 was read as MPTP inh 3, DSG3 Ab inh 107, ADAM17 inh -4, ADAM10 inh -7, KLK7 zymogen act 1 and rCAG RNA binder 3.
Screening COC(=O)CCC(=O)Nc1ccc(S(=O)(=O)Nc2cc(OC)nc(OC)n2)cc1 returned MPTP inh 2, DSG3 Ab inh 87, ADAM17 inh -5, ADAM10 inh -10, KLK7 zymogen act 1 and rCAG RNA binder 0.
`CCOC(=O)c1c(C)nsc1NC(=O)C1(C)CCN1C(=O)CC` (stereo not drawn) gave MPTP inh 0, ADAM17 inh 1, ADAM10 inh 8, KLK7 zymogen act 0 and rCAG RNA binder 2.
Screening O=C(NNC(=O)c1ccccc1Cl)c1cc2cc(OC(F)(F)F)ccc2[nH]1 returned MPTP inh 9, DSG3 Ab inh 109, ADAM17 inh -7, ADAM10 inh -2, KLK7 zymogen act 0 and rCAG RNA binder 5.
For COC(=O)COc1ccc(S(=O)(=O)NCc2ccncc2)cc1 the results were MPTP inh 85*, DSG3 Ab inh 127, ADAM17 inh -3, ADAM10 inh -5, KLK7 zymogen act -1, rCAG RNA binder -1 and Rh123 counter 87*.
CCOc1ccc2nc(N3C(=O)C(O)=C(C(=O)c4ccco4)C3c3ccco3)sc2c1 (stereo not drawn) was read as MPTP inh -1, DSG3 Ab inh 94, ADAM17 inh 1, ADAM10 inh 5, KLK7 zymogen act 0 and rCAG RNA binder 22.
For O=C1NC(=Nc2ccc(Cl)cc2)SC1Cc1cc(Cl)ccc1Cl (stereo not drawn) the results were MPTP inh 65*, DSG3 Ab inh 101, ADAM17 inh 5, ADAM10 inh 9, KLK7 zymogen act 1, rCAG RNA binder 4 and Rh123 counter 84*.
`COc1cc(/C=N/N(c2ccccc2)c2ccccc2)ccc1O` gave MPTP inh 3, DSG3 Ab inh 123, ADAM17 inh 2, ADAM10 inh -7, KLK7 zymogen act -1 and rCAG RNA binder 7.
